# About 83,000 compounds went through this panel and 20% of them were active in at least one assay; those are over-represented in the sample as a whole.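 Cell lines were cultured in 96-well plates, exposed to a single compound concentration, and assessed for percent growth 48 hours later.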 Unmarked numbers belong to inactive results. Calls of active or inactive are those of the source. The calls were made as follows: active = growth percent below 10; inactive = the rest.
# Key:
# Test in all cases: NCI-60 one-dose screen, 48 h (100 = growth as untreated, 0 = no growth, -100 = all killed)
# SK-MEL-2 melanoma = settings: 10 µM unless noted
# EKVX NSCLC = settings: 10 µM unless noted
# SN12C renal = settings: 10 µM unless noted
# UO-31 renal = settings: 10 µM unless noted
# TK-10 renal = settings: 10 µM unless noted
# ACHN renal = settings: 10 µM unless noted
# CAKI-1 renal = settings: 10 µM unless noted
# A498 renal = settings: 10 µM
# HL-60(TB) leukemia = settings: 10 µM unless noted
# CCRF-CEM leukemia = settings: 10 µM unless noted
# MOLT-4 leukemia = settings: 10 µM unless noted
# SR leukemia = settings: 10 µM unless noted
# RPMI-8226 leukemia = settings: 10 µM unless noted
# OVCAR-8 ovarian = settings: 10 µM unless noted
# OVCAR-5 ovarian = settings: 10 µM unless noted
# OVCAR-4 ovarian = settings: 10 µM unless noted
# SK-OV-3 ovarian = settings: 10 µM unless noted
# IGROV1 ovarian = settings: 10 µM unless noted
# OVCAR-3 ovarian = settings: 10 µM unless noted
# HS 578T breast = settings: 10 µM unless noted
Structure (SMILES),growth (SK-MEL-2 melanoma) [%],growth (EKVX NSCLC) [%],growth (SN12C renal) [%],growth (UO-31 renal),growth (TK-10 renal) [%],growth (ACHN renal) [%],growth (CAKI-1 renal) [%],growth (A498 renal),growth (HL-60(TB) leukemia),growth (CCRF-CEM leukemia),growth (MOLT-4 leukemia) [%],growth (SR leukemia),growth (RPMI-8226 leukemia),growth (OVCAR-8 ovarian) [%],growth (OVCAR-5 ovarian),growth (OVCAR-4 ovarian) [%],growth (SK-OV-3 ovarian),growth (IGROV1 ovarian),growth (OVCAR-3 ovarian),growth (HS 578T breast)
CN(C)CCCOc1ccc2c(c1)c(C(=O)C(=O)NCCO)cn2Cc1ccccc1,114,102,104,84%,116,99.2,90.5,59.8%,106%,102%,111,115%,106%,98.1,108%,105,110%,99.6%,108%,99.6%
CC1CCCC(C[N+](C)(C)C)C1=O (stereo not given),117,110,92.5,73.5%,106,97.5,103,101%,104%,95.2%,75.7,86.8%,105%,108,104%,93.1,110%,92.3%,121%,111%
NC(=O)CNc1ccc([As]=[As]c2ccc(NCC(N)=O)cc2)cc1 (stereo not given),33.8,23.1,34,54.4%,58.1,71.2,12.5,58.1%,19.8%,10.9%,58.8,14%,13.5%,61.2,74.6%,60.6,93.7%,8.16% (active),-41.5% (active),10.5%
Clc1ccc(N2COOC3(OOC2)C2CC4CC(C2)CC3C4)cc1,87.4,64.2,66.9,-92.1% (active),27.2,29.4,52.3,96.8%,-58% (active),-50.3% (active),56.9,11.2%,35.6%,46.6,70.4%,87.1,92.9%,-52.9% (active),4.41% (active),75.9%
CC(=O)O[C@H]1C(=O)[C@@]2(C)[C@H]([C@H](OC(=O)c3ccccc3)[C@]3(O)C[C@H](OC(=O)[C@H](OC(=O)OCC4COC(C)(C)O4)[C@@H](NC(=O)c4ccccc4)c4ccccc4)C(C)=C1C3(C)C)[C@]1(OC(C)=O)CO[C@@H]1C[C@@H]2O (stereo not given in full),54.2,70.8,51.7,71.3%,79.6,66.5,37.5,47.1%,12.8%,31.3%,35.8,35.7%,13%,39.3,20.8%,79,48.5%,35.3%,15%,30.5%
CN[C@@]1(c2ccccc2Cl)CCCC[C@@H]1NCC1CCCO1 (stereo not given in full),99.7,99.2,96.8,86.4%,102,99.4,93.9,94.4%,99.9%,99.8%,111,95.2%,104%,102,97.4%,93.8,111%,102%,116%,96.3%
CO[C@H]1CC[C@@]2(C)C(=CC[C@@H]3[C@@H]2CC[C@]2(C)C(=O)C(=O)C[C@@H]32)C1,128,108,95.5,86.9%,117,102,93,82.1%,141%,95.3%,115,107%,88.9%,93.3,103%,113,103%,120%,105%,92.6%
CCCCCCC(=O)NC1=C(N2CC2)C(=O)C(NC(=O)CCCCCC)=C(N2CC2)C1=O,73,78.3,41.7,43.1%,75.5,32.9,45.6,66.9%,16.8%,50.7%,49,40.7%,56.1%,32,93%,30.9,39.8%,20.3%,-53.4% (active),88.2%
CC(=O)OC1CCC2(C)C(CCC3C2CC(=O)C2(C)C3CC(Sc3ccc(N(CCCl)CCCl)cc3)C2C(C)=O)C1 (stereo not given),93.3,115,87.3,77.6%,92.6,72.3,68,103%,79.3%,63.1%,77.3,51.5%,49%,84.1,95.6%,84.4,113%,116%,99.6%,110%
CC[C@H](C)[C@H](NC(=O)NC(C)(C)C)C(=O)N(C)[C@H](C[C@@H](OC(C)=O)c1nc(C(=O)N[C@@H](Cc2ccccc2)C[C@H](C)C(=O)OC)cs1)C(C)C,47.3,29.4,12.1,45.4%,49.5,22.7,22.2,-10% (active),-14.6% (active),10.7%,17.4,10.6%,-3.75% (active),18,34.8%,36.2,14.9%,24.5%,-16.8% (active),3.72% (active)
CC(=O)O[C@H]1C(=O)[C@@]2(C)[C@H]([C@H](OC(=O)c3ccccc3)[C@]3(O)C[C@H](OC(=O)[C@H](OC(=O)OC[C@@H]4COC(C)(C)O4)[C@@H](NC(=O)c4ccccc4)c4ccccc4)C(C)=C1C3(C)C)[C@]1(OC(C)=O)CO[C@@H]1C[C@@H]2O,24.3,29.1,27,34.1%,26,36.2,27.4,13.4%,4.01% (active),17.8%,14.7,25.5%,5.35% (active),16.5,6.96% (active),64.4,12.9%,16.6%,8.13% (active),2.33% (active)
CC[C@H](C)[C@H](NC(=O)[C@H]1CCCCN1C)C(=O)N(C)[C@H](C[C@@H](OC(C)=O)c1cccc(C(=O)N[C@@H](Cc2ccccc2)C[C@H](C)C(=O)O)n1)C(C)C,36.3,59.6,28.1,44.7%,29,32.3,13.7,-2.46% (active),-40% (active),16.8%,17.8,18%,22.7%,17.7,52%,34.7,8.71% (active),25.7%,-27.7% (active),28.1%
O=NNc1ccccn1,23.3,109,87.4,83.6%,91,11.2,43.6,96.5%,73.8%,126%,67.9,66.7%,102%,80.3,68%,90.8,90%,86.1%,112%,89.7%
CC(=O)O[C@H]1CC[C@H]2[C@@H]3CC=C4c5nc(-c6ccccc6)sc5CC[C@]4(C)[C@H]3CC[C@]12C,82,79.6,85.5,78.2%,92.4,91.8,67.5,75.2%,82.1%,28.4%,46.1,8.39% (active),-37.3% (active),77.9,75.9%,87.2,94.5%,97.2%,92.9%,64.2%
